A1 inh: caspase 3/7 activation in MEF A1-2A-BIM cells, primary screen, A1 inhibitor project, cell-based, luminescence, HTS; caspase activation, % (no concentration beside the values); actives 0.066% (n = 330,000); Caspase-Glo 3/7 luminescence, 3 h; percent of clofoctol response, vehicle zero;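 active = over half of replicate activation scores above 10%, or exactly half above 10 with the replicate mean above 10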
B2AR ag: beta2AR agonists driving receptor internalization, primary screen, cell-based, FAP fluorogen, flow cytometry. Beta-2 adrenergic receptor (Homo sapiens), P07550. response, % (test concentration not listed). actives 0.43% (n = 340,000). Am2.2-beta2AR cells. AID 504454, 2011;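 active = response above a set limit, near 3 SD of response in nonfluorescent compounds, cut at about 42% in these data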
Target sequence (P07550 whole entry, looked up): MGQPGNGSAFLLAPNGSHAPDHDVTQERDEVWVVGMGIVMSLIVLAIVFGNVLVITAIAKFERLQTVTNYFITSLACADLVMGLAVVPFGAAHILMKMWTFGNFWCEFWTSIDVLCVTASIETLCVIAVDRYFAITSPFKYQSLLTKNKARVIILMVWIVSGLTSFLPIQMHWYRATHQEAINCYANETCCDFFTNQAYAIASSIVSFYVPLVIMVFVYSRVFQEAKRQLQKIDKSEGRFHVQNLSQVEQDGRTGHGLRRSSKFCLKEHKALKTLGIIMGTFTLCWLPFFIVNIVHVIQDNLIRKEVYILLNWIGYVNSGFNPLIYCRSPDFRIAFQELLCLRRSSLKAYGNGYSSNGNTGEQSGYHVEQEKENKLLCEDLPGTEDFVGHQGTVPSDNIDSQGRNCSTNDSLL
dFosB act: activators of delta FosB homodimer, primary screen, biochemical, fluorescence polarization, TAMRA-CDK5 oligo, single point; Protein FosB (Mus musculus), P13346; purified delta FosB; percent of positive-control signal above neutral wells; activation, % at 25 µM; actives 0.99% (n = 340,000);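 active = mean activation above about 17%, with every replicate also reaching it, limit read from the data, passing the limit was not always enough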
DYRK1A inh: rat Dyrk1A kinase inhibitors, primary screen, biochemical, single point, plate reader; Dual specificity tyrosine-phosphorylation-regulated kinase 1A (Rattus norvegicus), Q63470; ADP-Glo luminescence, NFATc1 peptide; inhibition, % at 12.5 µM; actives 0.43% (n = 310,000); AID 504441, 2011; in the data active = inhibition above about 50%
A number is an active result; i = inactive; ? = inconclusive; nt = no result given. Hits are enriched below; roughly 1.6% of the tested compounds scored in any of these assays.

SMILES	A1 inh	B2AR ag	dFosB act	DYRK1A inh
COc1ccc(NC(=O)NNC(=O)COc2ccc3cc(Br)ccc3c2)cc1	i	i	i	i
C=CC(=O)N1C/C(=C/c2ccc(F)cc2)C(=O)/C(=C\c2ccc(F)cc2)C1	nt	48	i	i
CC12CCC(=O)N1C(C(=O)Nc1nc3ccc(S(C)(=O)=O)cc3s1)CS2 (stereo not drawn)	i	i	i	i
Cc1[nH]c(C)c(S(=O)(=O)NCCc2ccccc2)c1C(=O)N1CCCCC1	i	i	i	i
O=C(COc1cc2oc(=O)c3c(c2cc1Cl)CCC3)Nc1ccc(CN2CCOCC2)cc1	i	42	i	i
Cc1cccc(N2C(=O)CC(c3ccc(F)cc3)C3=C2COC3=O)c1 (stereo not drawn)	i	i	i	i
CN(CCNC(=O)c1c[nH]c2c1ccc1ccccc12)CCNC(=O)c1c[nH]c2c1ccc1ccccc12	nt	i	43.6	nt
Cc1ccc2sc(N(CCCN(C)C)C(=O)c3ccc(S(=O)(=O)N4CCc5ccccc5C4)cc3)nc2c1C	i	i	38.1	i
CCc1ccc(S(=O)(=O)/N=C2\C=C(Nc3ccc(O)cc3)C(=O)c3ccccc32)cc1	i	45	i	i
Cc1ccc(NC(=O)c2sccc2C)nc1	i	i	i	i
C=CCn1c(-c2ccccc2)c[nH]c1=S	i	i	i	i
CC(C)(C)OC(=O)C[C@@H]1C/C=C\C[C@@H](CC(=O)NCCO)C(=O)NC[C@H](c2ccccc2)OC1=O	i	i	i	i
CCOC(=O)c1nn(-c2ccc3c(c2)OCCO3)cc1O	i	i	i	nt
O=Cc1cc2ccccc2nc1SCc1ccc(Cl)c(Cl)c1	i	i	i	i
Oc1[nH]c2ccccc2c1N=Nc1nc(Nc2ccccc2)nc(N2CCOCC2)n1	i	i	47	i
Cc1cc(N2C(=O)C(O)=C(C(=O)c3ccco3)C2c2ccccc2F)no1 (stereo not drawn)	i	i	i	i
CC(C)(C)OC(=O)N[C@H](C(=O)OC(C)(C)C)c1ccccc1	i	i	i	i
CNC[C@H](CC1CCCCC1)NC[C@H](Cc1ccccc1)NCCC12CC3CC(CC(C3)C1)C2	i	52	?	i
COc1ccccc1CN1CC(C(=O)NCc2ccc(SC)cc2)CCC1=O (stereo not drawn)	nt	i	i	i
NC(=O)CC(NC(=O)c1ccccc1)c1ccc(NCCN2CCOCC2)c([N+](=O)[O-])c1 (stereo not drawn)	i	i	i	i
COc1ccccc1NC(=O)c1cc2c(CO)cnc(C)c2oc1=Nc1cccc(C(N)=O)c1	i	58	i	i
CC(=O)OC[C@]12CC[C@H]3[C@@](C)(CC[C@H]4C(C)(C)CCC[C@]34C)[C@@H]1C[C@H](C1=CC(=O)O[C@H]1OC(C)=O)O2	62.4	nt	nt	nt
CC(=O)Nc1ccc(NC(=O)C(C)OC(=O)/C=C/c2cn(-c3ccccc3)nc2-c2cccnc2)cc1 (stereo not drawn)	15.7	i	i	i
Oc1ccccc1Nc1nc(NCc2ccccc2)c2ccccc2n1	i	i	84	i
CCN1C(=O)/C(=C/C=C2\N(CC)c3cc(S(=O)(=O)N(C)C)ccc3N2c2ccccc2)SC1=S	i	i	91.2	i
SMILES	A1 inh	B2AR ag	dFosB act	DYRK1A inh
Cc1ccc(NC(=O)C2COc3ccccc3O2)cc1C (stereo not drawn)	i	i	i	i
O=C(CN(C(=O)CNC(=O)c1cccs1)c1cccc(F)c1)NC1CCCC1	i	i	i	i
CCOC(=O)c1cc([N+](=O)[O-])c([N+](=O)[O-])cc1NC(C)=O	i	74	i	i
Cc1cccc(C(=O)N2CCc3cc(-c4csc(NC(=O)CN5CCCC5)n4)ccc32)c1	i	i	37.1	i
COc1ccc(/C=N/NC(=O)CCn2c3ccccc3c3ccccc32)cc1O	i	i	i	i
COc1ccc(C)cc1Nc1nc(N)c2cc(OC)c(OC)cc2n1	i	i	48	i
COc1ccc(C(=O)N=c2sc3c(C)ccc(OC)c3n2C)cc1OC	i	47	i	i
COc1cc(NC(=O)C2CCCCC2)c(OC)cc1NC(=O)c1ccccc1	i	i	i	i
Cc1ccc(N2CC(C(=O)OCC(=O)c3ccc([N+](=O)[O-])cc3)CC2=O)cc1 (stereo not drawn)	i	i	i	i

Compound activity from PubChem BioAssay.
